Results on 42 compounds are retold here after PubChem BioAssay.

By inhibition is commonly meant the drop in the measured response relative to a control, in per cent.

Assay [1] has as its target Nuclear receptor coactivator 3 (Homo sapiens) (UniProt Q9Y6Q9). The assay is described as follows: NCOA3 GAL4-fusion reporter inhibition – cell-based, luminescence, quadruplicate, confirmation (AID 588792).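 Also: 0% = DMSO treated cells and 100% = gossypol at 36 µM.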 The conditions noted are these: HEK293 GAL4-SRC3 luciferase reporter, at 3.6 µM, hits give high values. Background: In a reporter assay the amount or activity of a reporter protein is the signal.

Assay [2] relates to transactivating tegument protein VP16 (Human herpesvirus 1), Gal4-VP16 luciferase reporter. The assay is described as follows: repression of VP16-driven luciferase reporter – cell-based, luminescence, high throughput, counter-screen for SRC3 inhibitor project (AID 588794; in the data active = inhibition above about 30%). The conditions noted are these: mammalian cells, at 3.6 µM, hits give high values.
Assay [3] addresses Nuclear receptor coactivator 1 (Homo sapiens) (UniProt Q15788). The assay is described as follows: NCOA1 GAL4-fusion reporter inhibition – cell-based, luminescence, quadruplicate, confirmation (AID 588820;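 active = mean inhibition above 46.68%, the untreated control wells mean plus 3 SD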;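 also: 0% = DMSO wells and 100% = gossypol 36 µM treated wells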). The note with it: HEK293 GAL4-SRC1 luciferase reporter, at 3.6 µM, hits give high values.
The nature of assay [4]: repression of VP16-driven luciferase reporter – cell-based, luminescence, high throughput, counter-screen for SRC1 inhibitor project (AID 588824; in the data active = inhibition above about 25%). The conditions noted are these: cell-based VP16 transactivation luciferase luminescence; at 3.6 µM; hits give high values.
A short description of assay [5]: StAR promoter reporter inhibitors, counter-screen for LRH-1 inverse agonist project, cell-based, luminescence, high throughput (AID 651611; in the data active = inhibition above about 28%). The conditions noted are these: StAR promoter luciferase reporter counterscreen, at 3.6 µM, hits give high values. On the technique in general: The purpose of a counterscreen is to sort out artefacts and off-target activity.
The target of assay [6] is Nuclear receptor subfamily 5 group A member 2 (Homo sapiens) (UniProt O00482). The assay is described as follows: NR5A2 activity suppression in reporter cells – cell-based, luminescence, confirmation (AID 651613; in the data active = inhibition above about 42%;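 also: HEK293T cells co-transfected with LRH-1 and StAR promoter luciferase reporter; 0% = vehicle wells and 100% = parental cells lacking receptor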). The conditions noted are these: cell-based LRH-1 luciferase reporter, inverse agonism; at 3.6 µM; hits give high values.
The target of assay [7] is Steroidogenic factor 1 (Homo sapiens) (UniProt Q13285). The assay is described as follows: inverse agonism at SF1 nuclear receptor – cell-based, luminescence, high throughput, counter-screen for LRH-1 inverse agonist project (AID 651614; in the data active = inhibition above about 44%;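 also: cells cotransfected with StAR promoter reporter and SF1 expression vector; 0% = vehicle on cells with receptor and 100% = vehicle on cells lacking receptor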). The note with it: cell-based SF1 luciferase reporter, at 3.6 µM, hits give high values.
The nature of assay [8]: compounds suppressing VP16-driven luciferase signal – cell-based, luminescence, high throughput, counter-screen for LRH-1 inverse agonist project (AID 651615; in the data active = inhibition above about 33%). The conditions noted are these: Gal4-VP16 luciferase reporter cells, at 3.6 µM, hits give high values.

The structures appear in SMILES notation. Values without a mark were called inactive. Calls of active or inactive are those of the source.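 The calls were made as follows, unless noted: active = mean inhibition over 43.08%, the solvent-only control mean plus 3 SD; inactive = the rest.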

Sequence of Steroidogenic factor 1 (Homo sapiens) (Q13285 whole entry, looked up, the tested form may be a part): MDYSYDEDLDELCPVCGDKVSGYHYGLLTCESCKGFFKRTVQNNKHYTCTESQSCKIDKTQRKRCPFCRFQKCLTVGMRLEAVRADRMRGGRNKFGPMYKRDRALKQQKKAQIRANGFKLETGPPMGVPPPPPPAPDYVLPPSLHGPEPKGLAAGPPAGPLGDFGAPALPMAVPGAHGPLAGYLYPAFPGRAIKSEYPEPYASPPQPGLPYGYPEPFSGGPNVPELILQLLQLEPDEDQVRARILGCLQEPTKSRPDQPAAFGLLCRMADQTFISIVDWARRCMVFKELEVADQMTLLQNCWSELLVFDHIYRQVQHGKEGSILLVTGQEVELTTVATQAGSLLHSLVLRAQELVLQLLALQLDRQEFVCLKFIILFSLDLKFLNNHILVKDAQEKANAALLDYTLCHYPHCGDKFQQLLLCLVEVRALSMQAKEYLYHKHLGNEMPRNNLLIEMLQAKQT
Sequence of Nuclear receptor coactivator 1 (Homo sapiens) (Q15788 whole entry, looked up, the tested form may be a part): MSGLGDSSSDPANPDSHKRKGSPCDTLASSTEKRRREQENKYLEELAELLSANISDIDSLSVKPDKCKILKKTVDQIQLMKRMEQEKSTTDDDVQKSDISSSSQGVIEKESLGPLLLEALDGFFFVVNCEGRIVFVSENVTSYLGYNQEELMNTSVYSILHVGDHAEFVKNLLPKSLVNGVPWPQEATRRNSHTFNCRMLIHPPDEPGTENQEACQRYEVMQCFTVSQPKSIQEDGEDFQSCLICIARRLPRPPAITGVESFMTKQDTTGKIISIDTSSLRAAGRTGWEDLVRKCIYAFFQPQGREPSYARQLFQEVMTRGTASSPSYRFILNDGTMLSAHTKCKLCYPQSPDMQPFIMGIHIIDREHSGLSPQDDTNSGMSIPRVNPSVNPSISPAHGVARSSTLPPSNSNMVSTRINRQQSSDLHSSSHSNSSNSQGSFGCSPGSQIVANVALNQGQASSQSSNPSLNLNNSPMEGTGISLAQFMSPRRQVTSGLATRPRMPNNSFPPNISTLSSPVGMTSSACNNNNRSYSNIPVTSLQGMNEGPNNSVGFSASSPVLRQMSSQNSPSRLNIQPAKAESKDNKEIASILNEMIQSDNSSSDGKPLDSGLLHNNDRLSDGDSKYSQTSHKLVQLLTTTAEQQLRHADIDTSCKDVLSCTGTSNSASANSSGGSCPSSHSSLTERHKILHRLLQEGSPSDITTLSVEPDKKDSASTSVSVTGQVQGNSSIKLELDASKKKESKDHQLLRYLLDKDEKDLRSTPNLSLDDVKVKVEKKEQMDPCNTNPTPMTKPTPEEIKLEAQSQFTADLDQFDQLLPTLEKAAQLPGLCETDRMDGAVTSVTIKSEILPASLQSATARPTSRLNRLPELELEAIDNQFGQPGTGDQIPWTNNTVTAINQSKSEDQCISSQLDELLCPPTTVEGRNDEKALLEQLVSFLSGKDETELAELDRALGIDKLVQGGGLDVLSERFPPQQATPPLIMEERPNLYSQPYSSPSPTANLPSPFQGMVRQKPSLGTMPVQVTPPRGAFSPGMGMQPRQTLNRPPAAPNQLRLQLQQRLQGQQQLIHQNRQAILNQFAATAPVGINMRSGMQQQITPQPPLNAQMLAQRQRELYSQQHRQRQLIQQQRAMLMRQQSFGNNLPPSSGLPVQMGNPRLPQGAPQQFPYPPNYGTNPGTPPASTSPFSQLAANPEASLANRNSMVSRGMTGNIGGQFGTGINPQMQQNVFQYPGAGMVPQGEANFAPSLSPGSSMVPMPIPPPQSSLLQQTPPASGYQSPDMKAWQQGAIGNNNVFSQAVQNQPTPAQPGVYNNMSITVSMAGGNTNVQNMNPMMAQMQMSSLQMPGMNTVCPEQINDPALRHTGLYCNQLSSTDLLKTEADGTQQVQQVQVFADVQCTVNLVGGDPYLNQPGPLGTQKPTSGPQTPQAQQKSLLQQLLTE
Sequence of Nuclear receptor coactivator 3 (Homo sapiens) (Q9Y6Q9 whole entry, looked up, the tested form may be a part): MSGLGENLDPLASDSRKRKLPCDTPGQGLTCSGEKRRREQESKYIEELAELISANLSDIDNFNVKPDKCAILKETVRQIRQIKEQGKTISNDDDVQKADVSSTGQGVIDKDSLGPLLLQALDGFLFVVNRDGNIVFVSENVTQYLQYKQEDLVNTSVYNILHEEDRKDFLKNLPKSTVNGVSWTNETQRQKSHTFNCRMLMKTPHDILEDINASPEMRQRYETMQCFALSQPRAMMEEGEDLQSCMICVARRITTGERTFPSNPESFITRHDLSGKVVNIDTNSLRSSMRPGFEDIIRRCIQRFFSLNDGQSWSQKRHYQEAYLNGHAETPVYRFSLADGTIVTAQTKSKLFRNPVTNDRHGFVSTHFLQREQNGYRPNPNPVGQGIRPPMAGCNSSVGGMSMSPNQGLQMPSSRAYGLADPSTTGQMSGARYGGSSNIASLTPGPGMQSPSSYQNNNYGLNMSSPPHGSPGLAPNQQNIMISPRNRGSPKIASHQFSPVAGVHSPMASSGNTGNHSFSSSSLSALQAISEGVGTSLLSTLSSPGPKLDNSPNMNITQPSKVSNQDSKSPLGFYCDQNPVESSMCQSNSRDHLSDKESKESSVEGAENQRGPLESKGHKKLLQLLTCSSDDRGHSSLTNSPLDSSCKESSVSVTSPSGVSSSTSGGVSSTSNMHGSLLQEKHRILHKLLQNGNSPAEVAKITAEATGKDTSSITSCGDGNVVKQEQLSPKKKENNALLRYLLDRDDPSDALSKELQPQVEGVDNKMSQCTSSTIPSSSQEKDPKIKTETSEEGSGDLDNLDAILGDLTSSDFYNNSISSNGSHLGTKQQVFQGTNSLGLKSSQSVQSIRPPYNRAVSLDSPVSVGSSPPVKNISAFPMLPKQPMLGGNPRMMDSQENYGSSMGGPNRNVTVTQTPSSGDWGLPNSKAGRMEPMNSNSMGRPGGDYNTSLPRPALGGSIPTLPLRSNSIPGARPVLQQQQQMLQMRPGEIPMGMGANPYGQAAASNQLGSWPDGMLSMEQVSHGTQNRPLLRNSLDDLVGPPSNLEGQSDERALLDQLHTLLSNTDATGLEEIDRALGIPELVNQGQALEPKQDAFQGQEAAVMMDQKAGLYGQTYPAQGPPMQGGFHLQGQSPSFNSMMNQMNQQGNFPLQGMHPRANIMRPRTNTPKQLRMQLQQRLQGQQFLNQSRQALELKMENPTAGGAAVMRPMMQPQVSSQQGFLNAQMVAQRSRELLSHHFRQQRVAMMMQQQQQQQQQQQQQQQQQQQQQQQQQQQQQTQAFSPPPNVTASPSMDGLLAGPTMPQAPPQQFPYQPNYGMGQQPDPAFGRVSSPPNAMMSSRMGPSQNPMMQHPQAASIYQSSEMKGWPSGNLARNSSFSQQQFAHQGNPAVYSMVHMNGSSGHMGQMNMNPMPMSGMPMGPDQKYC
Sequence of Nuclear receptor subfamily 5 group A member 2 (Homo sapiens) (O00482 whole entry, looked up): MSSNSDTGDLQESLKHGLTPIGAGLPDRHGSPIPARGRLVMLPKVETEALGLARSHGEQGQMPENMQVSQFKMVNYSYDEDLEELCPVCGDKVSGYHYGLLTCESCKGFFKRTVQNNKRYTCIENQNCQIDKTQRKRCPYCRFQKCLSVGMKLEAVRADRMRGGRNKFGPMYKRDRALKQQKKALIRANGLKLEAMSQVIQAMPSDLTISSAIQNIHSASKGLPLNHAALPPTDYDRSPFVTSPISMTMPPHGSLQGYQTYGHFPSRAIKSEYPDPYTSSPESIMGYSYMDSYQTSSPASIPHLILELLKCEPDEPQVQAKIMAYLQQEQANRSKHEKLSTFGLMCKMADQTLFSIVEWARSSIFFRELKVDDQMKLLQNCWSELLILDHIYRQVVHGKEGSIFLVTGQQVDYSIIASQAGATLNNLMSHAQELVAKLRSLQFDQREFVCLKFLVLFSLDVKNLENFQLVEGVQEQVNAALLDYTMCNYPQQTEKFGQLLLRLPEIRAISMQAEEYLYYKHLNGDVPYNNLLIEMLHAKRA

On to `Cc1ccc(C[n+]2c(-c3ccc(C)cc3)cc(-c3ccc(C)cc3)cc2-c2ccc(C)cc2)cc1`, for which the inhibition in assay [1] was 91.3% (active); in assay [2], 87.9% (active); in assay [3], 44.1%; in assay [4], 84.7% (active).
With `Cc1ccc(N=C(/N=C(\N)N[N+](=O)[O-])Nc2ccc(C)cc2)cc1`, the inhibition is -0.99% in assay [1] and 1.74% in assay [2].
As to `CSCCC(c1nnnn1-c1ccc2c(c1)OCCO2)N1CCC(n2c(=O)[nH]c3ccccc32)CC1` (centres undefined), the inhibition is 15% in assay [1], 14.7% in assay [2], -22.6% in assay [3] and 20.9% in assay [4].
Turning to `O=c1[nH]c2ccccc2n1C1CCN(C(c2ccccc2)c2nnnn2-c2ccc3c(c2)OCCO3)CC1` (centres undefined), the inhibition in assay [1] is 41.3%; in assay [2] it was 14.1%; in assay [3], -15.1%; in assay [4] it was 16.1%.
In the same order, the values of `Cc1[nH]nc2ccc(-c3cncc(OC[C@@H](N)Cc4c[nH]c5ccccc45)c3)cc12` are 98.5% (active), 97.1% (active), 93.5% (active) and 97.3% (active).
Take `CCN(CCCl)c1cc(CN(C)C)cc(NC(=O)c2ccc(C(=O)Nc3cc(CN(C)C)cc(N(CC)CCCl)c3)cc2)c1`: the inhibition in assay [1] was 94.8% (active); in assay [2] it was 92% (active).
For the compound `CNC(=O)c1cccn(Cc2cccc(C(F)(F)F)c2)c1=O`, the inhibition is 19.5% in assay [1], -23.9% in assay [2], -26.7% in assay [3] and -25.9% in assay [4].
For the compound `Cc1cc(C)n(-c2ccc(NN=C(C#N)C#N)cc2)n1`, the inhibition was 43.3% (active) in assay [1] and 61.8% (active) in assay [2].
On to `N#CC(C#N)=NNc1ccc(-n2ccc(C(F)(F)F)n2)cc1`, for which the inhibition in assay [1] was 49.1% (active); in assay [2] it was 52.6% (active); in assay [3], 40.7%; in assay [4], 56.3% (active).
As to `COc1cc2c(cc1O)C[C@H]1NCCc3cc4c(c-2c31)OCO4`, the inhibition was 32.3% in assay [1], 33.2% (active) in assay [2], 22.1% in assay [3] and 40.2% (active) in assay [4].
For the compound `N=c1c2c(n(Cc3ccc(Cl)cc3Cl)c3c1CCC3)CCCC2`, the inhibition in assay [1] is 43.5% (active); in assay [2], 62.9% (active); in assay [3] it was 41.2%; in assay [4], 63.4% (active).
As to `C[C@H]1CCC/C=C/C2C[C@H](O)CC2[C@H](O)/C=C/C(=O)O1` (some centres undefined), the inhibition in assay [1] was 69.2% (active); in assay [2] it was 80.2% (active).
In the case of `Cc1cc(C)cc(NC2=NCCCS2)c1`, the inhibition in assay [1] is -10.4%; in assay [2] it was 1.9%.
Turning to `COc1ccc(OC(=O)N(C)C)c(CN(C)C)c1`, the inhibition is 5.12% in assay [1] and -6.66% in assay [2].
For the compound `Cc1c(C(=O)N2CCC3(CC2)OCCO3)sc2ncnc(N3CCN(c4ccccn4)CC3)c12`, the values for the inhibition in assay [1] and in assay [2] were -7.87% and -13.2%, respectively.
As for `CC(=O)c1c(C)n(C2CCCCC2)c2ccc(O)cc12`, the inhibition in assay [1] is 81.2% (active); in assay [2], 58.5% (active); in assay [3], 68.4% (active); in assay [4], 60.2% (active).
Turning to `COc1ccc(-n2c(O)c(C(C)=NCCCn3ccnc3)c(=O)[nH]c2=O)cc1`, the inhibition in assay [1] is 31.6%; in assay [2] it was 32.6% (active).
With `CCn1c(O)c(C=NCCN2CCOCC2)c(=O)n(CC)c1=S`, the inhibition in assay [1] is 9.7%; in assay [2], 7.94%.
Consider `CCn1nc(/C=C/c2ccccc2)nc2c(=O)n(C)c(=O)nc1-2`, for which the figures for the inhibition in assay [1] and in assay [2] were 39.2% and 9.67%, respectively.
With `Cc1cccc(C)c1-n1nnnc1C(CCc1ccccc1)N1CCC(n2c(=O)[nH]c3ccccc32)CC1` (centres undefined), the inhibition was 40.6% in assay [1], 49.2% (active) in assay [2], 20.7% in assay [3] and 51.8% (active) in assay [4].
For the compound `C/C(=N\Nc1ccccc1)c1c(O)[nH]c(=O)[nH]c1=O`, the inhibition was 0.35% in assay [1], 17.7% in assay [2], -2.36% in assay [3] and 13.6% in assay [4].
In the same order, the values of `O=c1[nH]c2ccccc2n1C1CCN(C(CCc2ccccc2)c2nnnn2Cc2ccccc2)CC1` (centres undefined) are 34.6%, 40.3% (active), 12% and 36.7% (active).
In the case of `COc1cccc(C(c2nnnn2-c2ccc3c(c2)OCCO3)N2CCC(n3c(=O)[nH]c4ccccc43)CC2)c1OC` (centres undefined), the inhibition was 26.6% in assay [1], 35.9% (active) in assay [2], -22.4% in assay [3] and 24.7% in assay [4].
In the same order, the values of `O=C1/C(=C/c2ccccc2)C[C@@]2(O)[C@H]3Cc4ccc(O)c5c4[C@@]2(CCN3CC2CC2)C1O5` (some centres undefined) are 92.8% (active), 73.1% (active), 85.4% (active) and 73.2% (active).
As for `CCCNC(=O)N1[C@H]2CC[C@@H]1C(C(=O)OC)=C(c1ccc(OC(F)(F)F)cc1)C2`, the inhibition was 14.2% in assay [1] and -7.81% in assay [2].
On to `COc1ccc(-n2nnnc2C(c2cccc3ccccc23)N2CCC(n3c(=O)[nH]c4ccccc43)CC2)cc1` (centres undefined), for which the inhibition in assay [1] is -24.1%; in assay [2], 4.21%.
In the same order, the values of `O=c1[nH]c2ccccc2n1C1CCN(C(CCc2ccccc2)c2nnnn2-c2ccc3c(c2)OCCO3)CC1` (centres undefined) are 30.3% and 48.9% (active).
Take `O=c1[nH]c2ccccc2n1C1CCN(C(CCc2ccccc2)c2nnnn2C2CCCC2)CC1` (centres undefined): the inhibition is 23.4% in assay [1], 7.82% in assay [2], -2.66% in assay [3] and 10.8% in assay [4].
`COC(=O)C1CN(C#N)N(c2ccc(Cl)cc2)C12c1ccccc1-c1ccccc12` (centres undefined): the inhibition in assay [1] was 13.6%; in assay [2], 33.5% (active).
With `CSCCC(c1nnnn1Cc1ccccc1)N1CCC(n2c(=O)[nH]c3ccccc32)CC1` (centres undefined), the inhibition in assay [1] was 52.8% (active); in assay [2] it was 46.3% (active); in assay [3], 36.4%; in assay [4], 44.5% (active).
In the case of `CCCCCCCn1c(=O)c(C(=O)Nc2cnccn2)c(O)c2ccccc21`, the results for the inhibition in assay [1] and in assay [2] were -22.1% and -5.22%, respectively.
As to `O=c1[nH]c(=O)n(CCC2=CCCCC2)c(O)c1C=NC1CCN(Cc2ccccc2)CC1`, the inhibition is -0.53% in assay [1] and 36.4% (active) in assay [2].
For the compound `C=C1C(C)C2C(Cc3ccccc3)NC(=O)C23OC(=O)/C=C/C(O)CCCC(C)C/C=C/C3C1O` (centres undefined), the inhibition in assay [1] is 10.6%; in assay [2] it was 22.1%.
Consider `CC1=CC2/C=C(\C)CCC(O)C(O)/C=C/C(=O)C23C(=O)NC(CC(C)C)C3C1C` (centres undefined), for which the inhibition in assay [1] was 36%; in assay [2], 54.8% (active).
As for `CCCc1nc2ccc(Br)cc2c(=O)n1-c1ccc([N+](=O)[O-])c(C(F)(F)F)c1`, the inhibition is -13% in assay [1], 11.2% in assay [2], 13.3% in assay [3] and 14.8% in assay [4].
`CN1CCN(c2ncnc3ccc(Br)cc23)CC1`: the inhibition was 42.3% in assay [1], 37.6% (active) in assay [2], 31.2% in assay [3] and 33.4% (active) in assay [4].
In the same order, the values of `C[C@H]1CCC[C@@H](O)CCC/C=C/c2cc(O)cc(O)c2C(=O)O1` are 61.8% (active), 63.4% (active), 29.2% and 56.1% (active).
As for `Cc1ccc(-c2cc(-c3ccc(C)cc3)[n+](-c3ccccc3)c(-c3ccc(C)cc3)c2)cc1`, the inhibition was 79.8% (active) in assay [1]; 82.6% (active) in assay [2]; 48.3% (active) in assay [3]; 80.6% (active) in assay [4]; 84.5% (active) in assay [5]; 111% (active) in assay [6]. The inhibition in assay [7] is 94.8% (active); in assay [8], 95% (active).
`O=c1[nH]c2ccccc2n1C1CCN(C(c2ccccc2OC(F)(F)F)c2nnnn2-c2ccc3c(c2)OCCO3)CC1` (centres undefined): the inhibition in assay [1] was 27.6%; in assay [2], -1.84%; in assay [3], -23.1%; in assay [4], -0.24%; in assay [5] it was 61.8% (active); in assay [6] it was 37.3%. Moreover, the results for the inhibition in assay [7] and in assay [8] were 43.7% (active) and 39.8% (active), respectively.
In the case of `O=c1[nH]c2ccccc2n1C1CCN(C(c2nnnn2-c2ccc3c(c2)OCCO3)C2CC2)CC1` (centres undefined), the inhibition was 25.1% in assay [1], 23.5% in assay [2], -8.7% in assay [3] and 22% in assay [4].
As to `O=c1[nH]c2ccccc2n1C1CCN(C(c2ccccc2OC(F)(F)F)c2nnnn2Cc2ccccc2)CC1` (centres undefined), the inhibition was -2.46% in assay [1], 2.54% in assay [2], -29% in assay [3] and 0.5% in assay [4].
On to `c1ccc(-c2cc(-c3ccccc3)[n+](-c3ccccc3)c(-c3ccccc3)c2)cc1`, for which the inhibition in assay [1] is 61.7% (active); in assay [2], 75.9% (active); in assay [3] it was 49.1% (active); in assay [4], 81.6% (active); in assay [5], 69.6% (active); in assay [6], 104% (active). For the same compound, the inhibition in assay [7] was 81.3% (active); in assay [8] it was 89.4% (active).
